Results taken from publication PMC4336329 (PLoS ONE, 2015).
The whole screen tested about 310,000 compounds, of which about 2,200 (0.71%) showed an effect of 50% or more. Effects have a minus sign here. The full list was thinned out, with strong results kept by preference.

These molecules were tested against human ether-à-go-go-related gene (hERG) potassium channel (human, UniProt Q12809) (assay: primary screen, population patch clamp on CHO cells stably expressing hERG; higher = less effect of the substance).
Sequence of human ether-à-go-go-related gene (hERG) potassium channel (Q12809 whole entry, looked up): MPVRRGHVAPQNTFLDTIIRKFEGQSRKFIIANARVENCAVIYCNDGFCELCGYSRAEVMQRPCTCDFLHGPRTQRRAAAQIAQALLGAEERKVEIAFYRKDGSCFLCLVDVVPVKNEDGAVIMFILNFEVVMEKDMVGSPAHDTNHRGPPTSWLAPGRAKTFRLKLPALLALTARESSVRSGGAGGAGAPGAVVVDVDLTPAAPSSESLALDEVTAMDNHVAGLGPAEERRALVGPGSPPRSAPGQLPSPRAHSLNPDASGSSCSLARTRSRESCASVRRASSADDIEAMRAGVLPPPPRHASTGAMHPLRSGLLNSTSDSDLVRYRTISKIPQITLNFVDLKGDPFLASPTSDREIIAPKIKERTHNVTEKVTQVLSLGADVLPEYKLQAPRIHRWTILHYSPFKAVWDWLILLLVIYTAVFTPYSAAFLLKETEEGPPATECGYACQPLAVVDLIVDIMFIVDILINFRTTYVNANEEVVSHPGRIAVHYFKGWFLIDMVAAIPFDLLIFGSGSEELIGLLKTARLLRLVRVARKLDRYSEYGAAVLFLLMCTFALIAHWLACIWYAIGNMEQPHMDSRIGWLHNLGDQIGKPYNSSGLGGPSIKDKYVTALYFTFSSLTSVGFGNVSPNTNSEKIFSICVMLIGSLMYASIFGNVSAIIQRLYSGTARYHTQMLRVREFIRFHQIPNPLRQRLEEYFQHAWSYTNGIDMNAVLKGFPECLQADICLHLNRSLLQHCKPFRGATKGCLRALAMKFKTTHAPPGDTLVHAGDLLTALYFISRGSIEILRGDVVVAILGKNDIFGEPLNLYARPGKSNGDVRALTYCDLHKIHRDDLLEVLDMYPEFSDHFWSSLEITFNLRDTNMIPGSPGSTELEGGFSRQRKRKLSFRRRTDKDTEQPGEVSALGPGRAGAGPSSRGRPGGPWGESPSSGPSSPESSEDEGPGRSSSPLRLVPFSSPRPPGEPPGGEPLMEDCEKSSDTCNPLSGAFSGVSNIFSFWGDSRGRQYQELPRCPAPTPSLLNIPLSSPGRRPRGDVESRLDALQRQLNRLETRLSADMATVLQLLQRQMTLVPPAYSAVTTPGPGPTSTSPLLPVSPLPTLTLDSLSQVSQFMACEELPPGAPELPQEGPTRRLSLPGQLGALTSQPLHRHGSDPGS
Protocol: Briefly, Chinese hamster ovary (CHO) cells stably expressing the hERG channel were dislodged from tissue culture flasks and dispensed into PPC plates. […] During the recording, background leak currents were estimated by a 100 ms step to -80 mV from an initial holding potential of -70 mV and subtracted from the subsequent current measurement. The campaign was conducted in two phases using slight differences in recording protocol. In the first phase, the initial voltage pulse used a 100 ms step to -30 mV from a holding potential of -70 mV, a 2 s conditioning step to +25 mV, and a 2 s test step to -30 mV. During the second phase of the screen, the potential during the conditioning step was raised to +45 mV. In both phases of the campaign, a secondary voltage pulse was applied using the same parameters as the second phase initial pulse. The initial and secondary pulses were applied in the absence of compound, and upon application of 1 μM and 10 μM test concentrations. Small molecule effects on hERG current density were quantified by […].

| Structure (SMILES) | hERG current change (%, negative = inhibition) at 1uM [%] |
| --- | --- |
| Cc1cccc(NC(=O)CNC(=O)COc2ccc(-c3ccc(C#N)cc3)cc2)c1C | 8.38 |
| COc1cc(O)c(C(CC(=O)N2CCCC(C)C2)c2ccc3c(c2)OCO3)c(OC)c1 (stereo not drawn) | 14.5 |
| Cc1ccnc(NS(=O)(=O)c2ccc(NS(=O)(=O)c3ccc(Br)cc3)cc2)n1 | 16.1 |
| CCOC(=O)C1CCN(C(=O)c2sc3ncnc(N4CCC(C)CC4)c3c2C)CC1 | -57.3 |
| Cn1c(CSCc2ccc(F)cc2)n[nH]c1=S | 13.6 |
| O=C(c1ccco1)N1CCN(C(=O)c2ccc(-c3ccccc3Cl)o2)CC1 | -13.8 |
| CCC(C(=O)NN1C(=O)c2ccccc2C1=O)c1ccccc1 (stereo not drawn) | 13.8 |
| CC1CCCN(C(=O)Cn2nnc(-c3ccc(S(C)(=O)=O)cc3)n2)C1 (stereo not drawn) | 21.2 |
| CC1CC(C)CN(C(=S)SCc2nc(N)nc(Nc3ccccc3)n2)C1 (stereo not drawn) | 7.72 |
| Cc1ccc(C)c(CSC2=NCCN2S(=O)(=O)c2ccccc2)c1 | 7.31 |
| Cc1ccc(C2CCN(C(=O)Nc3ccccc3)C2)cc1 (stereo not drawn) | 11.5 |
| COc1ccc(Cl)cc1NC(=O)[C@@]1(CC(=O)O)CC(/C=C/c2ccccc2)=NO1 | 12.8 |
| COc1ccc(Nc2nc(N)nc(CN3CCc4ccccc4C3)n2)cc1 | -23.3 |
| CNc1nnc(SCC(=O)N2c3ccccc3NC(=O)CC2C)s1 (stereo not drawn) | 6.91 |
| CCOC(=O)C1(CCOC)CCN(Cc2cccc(OCc3ccccc3)c2)CC1 | 3.99 |
| Cc1cccc(C(=O)NCC(=O)N2CC=C(c3ccccc3)CC2)c1 | -1.82 |
| Cc1ccc(S(=O)(=O)Nc2cccc(Cl)c2)cc1NC(=O)c1cccnc1 | 5.21 |
| CCCn1c2ccccc2c2cnn(CC(=O)NC3CCCCC3)c(=O)c21 | 10.5 |
| Cc1nc(N2CCN(C(=O)CCC(=O)O)CC2)c2c(C)c(C)sc2n1 | -4.32 |
| O=C(CC1C(=O)NCCN1Cc1ccc(Cl)c(F)c1)NC1CCC1 (stereo not drawn) | 14 |
| COc1cc(/C=C(\C#N)C(=O)Nc2ccccc2F)ccc1OCCN1CCOCC1 | -25.6 |
| CCOc1ccc(Cc2noc3c2C(=O)CCC3)cc1OCC | 23.3 |
| Cc1ccc(-c2csc3nc(C(C)C)oc(=O)c23)c(C)c1 | 13.5 |
| O=C(CSc1nc2c(sc3ccccc32)c(=O)n1CCCN1CCCC1)NCC1CCCO1 (stereo not drawn) | -19.8 |
| Cc1ccc(C(=O)N/C(=C\c2cccs2)C(=O)N2CCCCCC2)cc1 | -19.3 |

| Structure (SMILES) | hERG current change (%, negative = inhibition) at 1uM [%] |
| --- | --- |
| CCCN(CCC)CCCNC(=O)C1CCN(S(=O)(=O)c2cccc3nsnc23)CC1 | 12.5 |
| Cc1oc(-c2cccc(F)c2)nc1CN1CCCCC1CCc1ccccn1 (stereo not drawn) | -89.5 |
| CC(C)CCNC(=O)c1c(N)n(Cc2ccc3c(c2)OCO3)c2nc3ccccc3nc12 | 11.9 |
| Cc1ccc(NC(=O)/C(C#N)=C/c2ccsc2)c(C)c1 | 15.6 |
| O=C(CNC(=O)c1ccccc1O)N/N=C/c1ccccn1 | 4.2 |
| CC(=O)N1CCc2cc(S(=O)(=O)CCC(=O)Nc3cc(C)cc(C)c3)ccc21 | 8.33 |
| COc1cccc(C(=O)N2CCN(C(=O)COc3ccc4ccccc4c3)CC2)c1 | -3.85 |
| O=C(CCc1nnc2ccc(N3CCCC3)nn12)Nc1cc(F)ccc1F | -9.58 |
| COc1cc(C(=O)NC2Cc3ccccc3C2)ccc1OC1CCN(C(C)=O)CC1 | 9.82 |
| COc1ccc(NC(=O)CSc2nnc(Cn3c(=O)sc4ccccc43)n2C)c(OC)c1 | -2.58 |
| O=C(NC1CC2CCCC(C1)N2Cc1ccccc1)c1ccc([N+](=O)[O-])cc1 (stereo not drawn) | -82.2 |
| COCc1cc(CN2CCN(Cc3ccsc3)C(CCO)C2)ccc1OC (stereo not drawn) | -56.6 |
| Cc1nc(NCCc2ccc(S(N)(=O)=O)cc2)c2c3c(sc2n1)CCC3 | 11.8 |
| NC(=O)c1ccc(NC(=O)CCC(=O)c2cccs2)cc1 | 9.21 |
| O=C(CN1CCN(c2ccc([N+](=O)[O-])cc2)CC1)Nc1ccccn1 | -75.8 |
| CCN(CC(=O)Nc1c(F)cccc1F)C(=O)c1ccc(C#N)cc1 | 8.99 |
| CC(C)(C)Sc1ccc([N+](=O)[O-])cc1C(=O)Nc1ccncc1 | 0.86 |
| Cc1ccc(S(=O)(=O)N(CC(=O)NCc2ccncc2)Cc2ccc(F)cc2)cc1 | -75 |
| CCCCNc1nc2ccccc2n1CC(=O)N1CCc2ccccc2C1 | -6.59 |
| c1ccc(CN2CCC(Nc3nc(-c4ccccc4)nc4ccccc34)CC2)cc1 | 4.83 |
| Cc1ccc(S(=O)(=O)NCCOCCNS(=O)(=O)c2ccc(C)cc2)cc1 | -2.18 |
| COc1ccc(OCCSc2nc(N)cc(N)n2)cc1 | -5.65 |
| O=C(OCc1cccc(Cl)c1)c1cc([N+](=O)[O-])ccc1N1CCOCC1 | -5.04 |
| C/C=C(\C)C(=O)NCCN1C2=NC[C@H](C(C)C)N2C[C@@H]1Cc1ccc(OC)cc1 | -46.6 |
| Cc1cc(C)cc(C(=O)N(CCc2ccccc2)C2CC3CCC(C2)N3C)c1.Cl (stereo not drawn) | -18 |

| Structure (SMILES) | hERG current change (%, negative = inhibition) at 1uM [%] |
| --- | --- |
| CCOC(=O)c1oc2ccccc2c1NC(=O)c1cccs1 | 0.447 |
| Cc1cccn2c(=O)c3cc(C#N)c(=NC(=O)c4ccncc4)n(CCCOC(C)C)c3nc12 | -89.7 |
| CCN1CCN(c2ncnc3scc(-c4ccc(C)c(C)c4)c23)CC1 | -50.8 |
| Cl.OC(CN1C2=NCCCN2c2ccccc21)c1ccc(Cl)cc1 (stereo not drawn) | -76.2 |
| CCN1C(=O)/C(=C\N2CCN(c3cccc(Cl)c3)CC2)SC1=S | 6.97 |
| CCCCCCn1cc(C(=O)O)c(=O)c2ccccc21 | -84.4 |
| O=C(O)c1ccccc1C(=O)Nc1ccc(Br)c(C(F)(F)F)c1 | 2.61 |
| C/C(N)=C(/C#N)C(=O)CSc1nc2ccccc2[nH]1 | 5.05 |
| CC(C)c1cc(C(=O)N2CCCC(N3CCN(c4ccccc4F)CC3)C2)nc(N)n1 (stereo not drawn) | 10.1 |
| Cc1ccc(C(OCC(O)CN2CCCCC2)c2ccccc2)cc1 (stereo not drawn) | -68.6 |
| COc1ccc(CN2CCC(n3nccc3NC(=O)C3CC3)CC2)cc1O | -18.7 |
| CCOC(=O)C1CCCN(CC(O)COC(c2ccccc2)c2ccccc2)C1 (stereo not drawn) | -78.8 |
| COc1cc(S(=O)(=O)Nc2ccccc2N2CCCCC2)ccc1NC(C)=O | -4.5 |
| O=C(Nc1ccncc1)c1ccc(F)cc1 | 7.66 |
| CN(C)c1ccc(NC(=O)CSc2nc3ccccc3c(=O)n2CC2CCCO2)cc1 (stereo not drawn) | 17.3 |
| CCn1c(Cc2cccs2)nnc1SCC(=O)c1ccc(C)cc1 | 5.59 |
| O=C(CCc1nc2cccnc2n1Cc1ccccc1)NCCc1ccc(Cl)cc1 | -65.2 |
| CC(C)CNS(=O)(=O)c1ccc(NC(=O)Cn2nc(-c3ccc(F)cc3)ccc2=O)cc1 | 7.17 |
| CN1CCN(c2ccc(S(=O)(=O)N3CCCCC3)cc2NC(=O)Cc2ccc(Cl)cc2)CC1 | -50.6 |
| Cc1ccc(Nc2nc(N)nc(CN3CCN(c4ccccc4)CC3)n2)cc1Cl | -10.8 |
| O=C(N/C(=C\c1ccc(Br)cc1)C(=O)N1CCOCC1)c1ccc([N+](=O)[O-])cc1 | -81.6 |
| Cl.N=c1n(Cc2ccc(Cl)cc2)c2ccccc2n1CC(O)COc1ccccc1 (stereo not drawn) | -17.1 |
| CCc1nc(SCC(=O)NCc2ccc(F)cc2)c2c(=O)n(C)c(=O)n(C)c2n1 | 11.2 |
| CCOC(=O)C1(CCCc2ccccc2)CCN(S(C)(=O)=O)CC1 | 5.98 |
| CCCn1cc(CN2CCC(Cc3cccc(F)c3)(C(=O)OCC)CC2)c(C)n1 | -60.3 |
